Screening results (PubChem)
Rce1 inh: inhibitors of yeast Ras-converting enzyme. Q03530. yeast membranes, quenched prenylated peptide cleavage fluorescence. calls only. actives 0.27% (n = 290,000). AID 2563;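 active means fall in fluorescence gain of 50% or more versus controls, with final raw signal at or below 3038400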
Kir21 block: inhibitors of mouse Kir2.1 inward-rectifier potassium channel | actives 0.85% (n = 310,000) | B-score at 10 µM | P35561 | HEK293-Kir2.1, FluxOR thallium flux fluorescence; active compounds read low | AID 1672;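 active means fluorescence ratio B-score at or below minus 3 SD of library scores, with starting-brightness B-score within 2 SD, cut at about -4.2 in these data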;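 further: channel flux triggered by added potassium and thallium sulfate stimulus; B-score of peak minus minimum fluorescence over baseline after thallium stimulus; more negative B-score means stronger Kir2.1 block with less thallium influx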
ANO1 block: inhibitors of mouse TMEM16A calcium-activated chloride channel. Q8BHY3. HEK293 TMEM16A/YFP iodide influx fluorescence, ionomycin. normalized B-score (activity score, 25-100; higher = stronger inhibition) at 10 µM. actives 1.2% (n = 310,000);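 active means ratio plate-corrected score three or more library SD toward inhibition, starting fluorescence score within five deviations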;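 further: score derived from kinetic fluorescence span divided by baseline fluorescence per well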
TMEM16A act: activators or potentiators of mouse TMEM16A chloride channel | Q8BHY3 | HEK293 TMEM16A/YFP-H148Q/I152L, iodide quench fluorescence; active compounds read low | B-score at 10 µM | actives 0.3% (n = 340,000) | AID 623877;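 active means fluorescence-ratio B-score plate-corrected deviation score at least 3 library SD below zero, with starting fluorescence score within 5 deviations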;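 further: channel opened by trigger with iodide after compound preincubation; score built on the fluorescence ratio of max minus min over baseline; more negative score means more quench and so TMEM16A activation or potentiation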
CHT inh: human CHT choline transport inhibition | Q9GZV3 | CHT-expressing cells, membrane potential dye, choline response; active compounds read low | B-score at 10 µM | actives 0.86% (n = 310,000);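 active means B-score over 3 SD under the library average, and starting fluorescence ratio not unusually high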;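 further: choline stimulus applied at its EC90 after an EC20 pre-addition; B-score computed on integrated fluorescence ratio after choline addition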
CHT allo act: allosterically activates the human high affinity choline transporter; B-score at 10 µM; actives 0.49% (n = 310,000); Q9GZV3; CHT-expressing cells, membrane potential dye, choline EC20; active compounds read high; LV-AA mutant CHT in HEK293 cells; AID 488977;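 active means initial fluorescence not abnormally high and integrated response B-score, plate-corrected, over 3 SD above library mean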
Of the large screens only hits and unclear results are named; the others gave an inactive call. Most compounds without a hit are left out; they make up all but 3.2% or so of the library.

COCCC1CCCCN1C(=O)c1cc(COc2ccc(-n3cncn3)cc2)on1 (stereo not drawn)	none
Cc1c(Cl)ccc2c(C(=O)Nc3cc(C(C)(C)C)on3)cc(-c3ccccn3)nc12	none
COc1cc2c(cc1OC)C(c1ccc(-c3ccccc3Cl)o1)=NCC2	CHT allo act 6.6
CS(=O)(=O)c1nc(S(=O)(=O)c2ccc(Cl)cc2)c(NCc2ccccn2)s1	none
COc1ccc(-c2csc(NC(=O)c3ccccc3NS(=O)(=O)c3ccc(F)c(F)c3)n2)cc1	ANO1 block 100, CHT inh -8.4
COc1ccc(-c2noc(CCCC(=O)NC3CCCCC3)n2)cc1	none
O=C(NNC(=O)c1ccccc1F)c1cccc(S(=O)(=O)N2CCc3ccccc32)c1	none (no result: Rce1 inh, Kir21 block, ANO1 block, CHT inh, CHT allo act)
CC(C)C(=O)NCC(c1ccc2c(c1)OCO2)N1CCOCC1 (stereo not drawn)	none
N=c1n(CCO)c2ccccc2n1CCOc1ccc(Cl)cc1Cl	Kir21 block -4.4
Cc1noc(C)c1NC(=O)Nc1ccc2c(c1)C(=O)N([C@H](C)CO)C[C@H](C)[C@@H](CN(C)C(=O)Nc1c(C)noc1C)O2	none (no result: Rce1 inh, Kir21 block, ANO1 block, CHT inh, CHT allo act)
O=C(C/C=N/OCc1c(Cl)cccc1Cl)c1cnc(-c2ccccc2)s1	ANO1 block 100
Cc1nn(C)c2ncc(C(N)=O)c(Oc3cccnc3)c12	none (no result: Rce1 inh)
Oc1ccc(NCc2cccc(OCc3ccc(F)cc3)c2)cc1	ANO1 block 25
CSc1cnn(Cc2ccccc2)c(=O)c1SCc1ccccc1	Kir21 block -4.6
CC(C)(C)c1cc(C(=O)N/N=C/c2ccccc2O)n(-c2ccccc2)n1	none
CC(C)(C)c1ccc(C(=O)NCCC(=O)N2CCC3(CC2)NCCc2[nH]cnc23)cc1	none
O=C(N/N=C/c1sc(N2CCOCC2)nc1-c1ccccc1)c1ccc(O)cc1	none
Cc1c(NC(=O)C(C)Sc2nc(N)cc(=O)[nH]2)c(=O)n(-c2ccccc2)n1C (stereo not drawn)	none (no result: Rce1 inh, Kir21 block, ANO1 block, CHT inh, CHT allo act)
NC(=O)CSc1oc(-c2ccco2)nc1S(=O)(=O)c1ccccc1	none
O=C(Nc1nc(-c2ccccc2)cs1)c1cccc([N+](=O)[O-])c1	none
COC(=O)[C@]1(CC(C)C)N[C@H](c2ccc(-c3cccc(Cl)c3)cc2)[C@@H]2C(=O)N(C)C(=O)[C@@H]21	TMEM16A act -8.6
O=C(COC(=O)CCc1nc2ccccc2s1)NC(=O)NCc1ccco1	none
CCOC(=O)CN1C(=O)/C(=C/c2c(F)cccc2Cl)Oc2ccccc21	none
CC(CCC(C)C(C)(C)C)[C@@H]1CC[C@H]2C3C[C@H](OS(O)(=S)=S)[C@H]4C[C@H](OS(O)(=S)=S)[C@@H](OS(O)(=S)=S)C[C@]4(C)[C@H]3CC[C@]12C (stereo partly drawn) (tested in a mixture with another compound)	TMEM16A act -11 (no result: Rce1 inh, Kir21 block, ANO1 block, CHT inh, CHT allo act)
COc1ccc(C)cc1Nc1n[n+](-c2ccccc2)c(-c2c(OC)ccc3ccccc23)s1	ANO1 block 100 (no result: Rce1 inh, Kir21 block)
CC#CC[N+](C)(C)CCCCCCCCCCCC	Kir21 block -5
CCOc1cc(CNCCO)cc(Br)c1OCc1ccc(Cl)cc1Cl	Kir21 block -13, ANO1 block 100
CN1C(=O)/C(=C/c2ccccc2F)Sc2ccc(C(=O)N3CCCC3)cc21	ANO1 block 25
O=c1c2cc3c(cc2[nH]c(=S)n1C1CCN(Cc2ccccc2)CC1)OCO3	none
CC[C@@](C)(NS(=O)(=O)OCC(Cl)(Cl)Cl)c1ccccc1	Kir21 block -5.1
COc1ccc(-c2nn(-c3ccccc3)cc2C(=O)N/N=C/c2ccc([N+](=O)[O-])o2)cc1	TMEM16A act -6.9
CCCCn1c(N)c(N(Cc2ccccc2OC)C(=O)CN2C(=O)NC3(CCCC3)C2=O)c(=O)[nH]c1=O	none (no result: Rce1 inh)
Cc1ccc(NC(=S)NCCSc2ccc(Cl)cc2)c(C)c1	none
CC1(C)CC(=O)/C(=C(/O)Cc2ccccc2)C(=NCCc2ccccc2)C1	Kir21 block -4.3
CCC(C)Sc1ccc([C@H]2N[C@@](CC(C)C)(C(=O)OC)[C@H]3C(=O)N(CC)C(=O)[C@@H]23)cc1 (stereo partly drawn)	TMEM16A act -8.4
O=S(=O)(c1ccc(S(=O)(=O)N2CCN(Cc3ccccc3)CC2)cc1)N1CCOCC1	none (no result: ANO1 block, TMEM16A act, CHT inh, CHT allo act)
Cc1cc(C)cc(C(=O)NC(CC(N)=O)c2ccc(NC3CCCC3)c([N+](=O)[O-])c2)c1 (stereo not drawn)	none
CC(C)[C@@H]1CC[C@@H](C)C[C@H]1OC(=O)C[n+]1cc(-c2ccc(Cl)cc2)n2c1CCCCC2	Kir21 block -8.1 (no result: Rce1 inh)
COc1ccccc1-c1cc(C(F)(F)F)nc(S(=O)(=O)CCCC(=O)N2CCOCC2)n1	CHT inh -5.1
CCN(CCNC(=O)C1CCN(Cc2nc(-c3ccc(Cl)cc3)oc2C)CC1)c1ccccc1	ANO1 block 100
